For 8 compounds, outcome and AC50 results are on record in PubChem BioAssay (EPA / NIEHS).

Inconclusive results are not listed. Active and inactive are the calls of the source. The calls were made as follows: active = hit-call score of the fitted dose curve at least 0.9, where 1 is the maximum; inconclusive = response in the unintended direction; inactive = score below 0.9.

Test [1] in a line: TOX21_p53_BLA_p2_viability: Viability Assessment in the Tox21 HCT-116 p53 Agonism Beta-lactamase Assay, Phase 2 (AID 2283591).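 Also: actives lower the ATP signal meaning cytotoxicity.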 In short, it runs like this: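 Cytotoxicity readout: CellTiter-Glo ATP luminescence, 30 min at room temperature, after the beta-lactamase read. Cells were HCT116 exposed 16 h at 37C to compounds pin-transferred at 217-fold dilution from DMSO stocks.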

Test [2] concerns the target Cellular tumor antigen p53 (Homo sapiens) (UniProt P04637). As to the kind of experiment: TOX21_p53_BLA_p2_ratio: Tox21 HCT-116 p53 Agonism Beta-lactamase Assay, Ratio, Phase 2 (AID 2283592). In short, it runs like this: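 First, HCT116 reporter cells settle for 5 h at 37C. Next, DMSO compound solutions are pinned in (217-fold dilution) and left 16 h. Finally, CCF4-AM substrate is loaded 2 h at room temperature and the 460/530 nm ratio read.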

Test [3] is described as follows: TOX21_p53_BLA_p3_viability: Viability Assessment in the Tox21 HCT-116 p53 Agonism Beta-lactamase Assay, Phase 3 (AID 2283593).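 Also: cells exposed to compound for 16 h before reading.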 In short, it runs like this:
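Cellular ATP was quantified by CellTiter-Glo luminescence, read after 30 min at room temperature. Beforehand, HCT116 cells (4000/well) received compound 5 h post-seeding, 217-fold diluted from DMSO, then incubated 16 h at 37C.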

Test [4] addresses Cellular tumor antigen p53 (Homo sapiens) (UniProt P04637). Put plainly: TOX21_p53_BLA_p3_ratio: Tox21 HCT-116 p53 Agonism Beta-lactamase Assay, Ratio, Phase 3 (AID 2283596). In short, it runs like this: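 Cells were seeded at 4000/well, rested 5 h at 37C, then dosed with DMSO compound solutions (217-fold dilution) for 16 h. CCF4-AM substrate was loaded for 2 h at room temperature, and the 460/530 nm emission ratio was fitted for gain of signal versus DMSO.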

A short description of test [5]: TOX21_p53_BLA_p4_viability: Viability Assessment in the Tox21 HCT-116 p53 Agonism Beta-lactamase Assay, Phase 4 (AID 2283597).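 Also: hits lower the luminescence signal meaning cytotoxicity.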 In short, it runs like this:
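4000 HCT116 cells per well; 5 h attachment; compounds from DMSO, 217-fold dilution; 16 h at 37C. Then CCF4-AM, 2 h RT, followed by CellTiter-Glo, 30 min RT, luminescence. Decrease = cytotoxicity.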

Test [6] concerns the target Cellular tumor antigen p53 (Homo sapiens) (UniProt P04637). As to the kind of experiment: TOX21_p53_BLA_p5_ratio: Tox21 HCT-116 p53 Agonism Beta-lactamase Assay, Ratio, Phase 5 (AID 2283599). Put shortly: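 Beta-lactamase reporter ratio (blue 460 nm over green 530 nm, 405 nm excitation) after 2 h CCF4-AM loading, in HCT-116 cells exposed 16 h at 37 C to compounds pinned at 217-fold dilution. Increases relative to DMSO baseline scored.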

Test [7] is described as follows: TOX21_p53_BLA_p5_viability: Viability Assessment in the Tox21 HCT-116 p53 Agonism Beta-lactamase Assay, Phase 5 (AID 2283600). In short, it runs like this: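 Decreased CellTiter-Glo luminescence denotes lost viability. Exposure: 16 h at 37C, 5% CO2, with compounds from DMSO stocks diluted 217-fold in wells of 4000 cells.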
Test [8] concerns the target Cellular tumor antigen p53 (Homo sapiens) (UniProt P04637). As to the kind of experiment: TOX21_p53_BLA_p4_ratio: Tox21 HCT-116 p53 Agonism Beta-lactamase Assay, Ratio, Phase 4 (AID 2283601). In short, it runs like this:
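Signal is the blue/green (460nm/530nm) ratio of cleaved versus uncleaved CCF4-AM substrate, read after 2 h substrate loading. Cells were HCT116 carrying the p53-responsive beta-lactamase reporter, dosed 16 h at 37C, 5% CO2; CellTiter-Glo measured in parallel.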

For test [9], the target named is PGR (gene 5241) (UniProt P06401). Put plainly: TOX21_PR_BLA_Followup_Antagonist_ratio: Tox21 HEK293 Progesterone Receptor (PR) Antagonism Beta-lactamase Follow-Up Assay, Ratio (AID 2283934).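 Also: PR-UAS-bla HEK293T cells stimulated with 1 nM R5020 agonist for 16 hr.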 Put shortly: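 Cells are plated, rested 6 hr, then dosed with test compound in DMSO and challenged with 1 nM promegestone. After 16 hr incubation, substrate loading for 2 h at room temperature precedes fluorescence reading; viability is measured in the same wells.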

Test [10] in a line: TOX21_PR_BLA_Followup_Agonist_viability: Viability Assessment in the Tox21 HEK293 Progesterone Receptor (PR) Agonism Beta-lactamase Follow-Up Assay (AID 2283935).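 Also: signal loss means lower viability so actives are cytotoxic.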 In short, it runs like this: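 Cells were plated in medium with 2% charcoal-stripped FBS and rested 6 hr. Compounds in DMSO were then added for 16 hr at 37C, followed by the FRET substrate step and CellTiter-Glo luminescence after 30 min.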

A short description of test [11]: TOX21_PR_BLA_Followup_Antagonist_viability: Viability Assessment in the Tox21 HEK293 Progesterone Receptor (PR) Antagonism Beta-lactamase Follow-Up Assay (AID 2283936).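 Also: cells exposed to compound with R5020 agonist for 16 h; hits lower the luminescence signal meaning cytotoxicity.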 In short, it runs like this: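 PR-UAS-bla HEK293T cells in medium with 2% charcoal-stripped FBS were treated with compounds plus R5020 for 16 hr at 37C. After the beta-lactamase read, CellTiter-Glo was added to the same wells and luminescence read after 30 min at room temperature.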

The target of test [12] is PGR (gene 5241) (UniProt P06401). Put plainly: TOX21_PR_LUC_Followup_Antagonist: Tox21 HEK293 Progesterone Receptor (PR) Antagonism Luciferase Follow-Up Assay (AID 2283938).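 Also: curve fitted upward as signal gain over DMSO baseline despite antagonist label.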 In short, it runs like this:
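HEK293-PR-A-luc cells, 3,000/well, preincubated 5 h at 37C before compound addition in DMSO; 16 h compound exposure at 37C. ONE-Glo luciferase luminescence read after 30 min at room temperature, fitted relative to DMSO baseline.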

Test [13] in a line: TOX21_PR_LUC_Followup_Antagonist_viability: Viability Assessment in the Tox21 HEK293 Progesterone Receptor (PR) Antagonism Luciferase Follow-Up Assay (AID 2283940). Put shortly:
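HEK293-PR-A-luc, 3,000 cells/well; 5 h at 37C/0% CO2; compound pin transfer; 16 h incubation; CellTiter-Glo ATP luminescence, signal loss = cytotoxicity.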

In test [14] the target is Thyroid hormone receptor alpha (Rattus norvegicus) + Thyroid hormone receptor beta (Rattus norvegicus) (UniProt P18113+P63059). Put plainly: TOX21_TR_LUC_GH3_Antagonist_Followup: Tox21 GH3 Thyroid Hormone Receptor Antagonism Luciferase Follow-Up Assay (AID 2283942). Put shortly:
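Loss of T3-driven (1.0 nM final) reporter activity in GH3 cells was read by ONE-Glo luminescence after 24 h incubation at 37C; 15-point compound series spanned 92 uM to 5nM final, 1,500 cells/well.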

The target in test [15] is THRB (gene 7068) (UniProt P10828). As to the kind of experiment: TOX21_TRB_BLA_Antagonist_Followup_ratio: Tox21 Thyroid Hormone Receptor beta Antagonism Beta-lactamase (BLA) Follow-Up Assay, Ratio (AID 2283958). In short, it runs like this: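 Cells were plated and allowed to attach for 5 h, then dosed with compounds in DMSO at 11 concentrations for 18 h at 37C. Beta-lactamase reporter activity was measured via CCF4-AM FRET as the 460:530 nm ratio.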

Test [16] in a line: TOX21_TRB_BLA_Antagonist_Followup_viability: Viability Assessment in the Tox21 Thyroid Hormone Receptor beta Antagonism Beta-lactamase (BLA) Follow-Up Assay (AID 2283961). Put shortly: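 HEK293T cells with GAL4-human TRβ LBD and UAS-bla reporter, 3,000 cells/well in 2% charcoal-stripped FBS medium; 11-point concentrations in triplicate, 18 h at 37C. Viability from ATP by CellTiter-Glo luminescence, 30 min RT, same plates.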

The target of test [17] is THRB (gene 7068) (UniProt P10828). As to the kind of experiment: TOX21_TRB_COA_Antagonist_Followup_ratio: Tox21 Thyroid Hormone Receptor beta Antagonism through Coactivator Recruitment Follow-Up Assay, Ratio (AID 2283967). In short, it runs like this: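 Coactivator recruitment to the GST-tagged TRb ligand-binding domain (5.0 nM) was read as the 520/495 nm TR-FRET ratio, using 200 nM fluorescein SRC-2 peptide and 2 nM terbium anti-GST. Scaled between DMSO and T3 wells; loss of signal fitted.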

Test [18] in a line: TOX21_TR_RXR_BLA_Antagonist_Followup_viability: Viability Assessment in the Tox21 Thyroid Hormone Receptor beta Retinoid X Receptor alpha (RXRa) Antagonism Beta-lactamase (BLA) Follow-Up Assay (AID 2283979). Put shortly:
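Follow-up compounds (11 concentrations, triplicate) were incubated 16 h at 37C/5% CO2 with HEK293T RXRa-bla cells seeded at 2,500/well in charcoal-stripped-serum medium. ATP content by CellTiter-Glo luminescence gave viability; curves fitted in both directions against DMSO.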

The term AC50 denotes the concentration at which the activity in the assay is half-maximal.

Cellular tumor antigen p53 (Homo sapiens), sequence (P04637 whole entry, looked up): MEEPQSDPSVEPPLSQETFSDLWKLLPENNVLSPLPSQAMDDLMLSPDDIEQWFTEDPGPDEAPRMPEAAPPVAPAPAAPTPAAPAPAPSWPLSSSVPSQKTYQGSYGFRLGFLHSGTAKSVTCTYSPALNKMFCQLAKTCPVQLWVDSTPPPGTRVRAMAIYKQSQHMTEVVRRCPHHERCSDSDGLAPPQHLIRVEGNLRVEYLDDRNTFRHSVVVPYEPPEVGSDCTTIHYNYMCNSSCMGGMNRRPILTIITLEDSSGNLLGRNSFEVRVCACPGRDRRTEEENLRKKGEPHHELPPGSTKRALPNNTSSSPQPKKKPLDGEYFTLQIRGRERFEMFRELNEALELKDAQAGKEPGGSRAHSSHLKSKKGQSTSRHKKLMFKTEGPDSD
PGR (gene 5241), sequence (P06401 whole entry, looked up): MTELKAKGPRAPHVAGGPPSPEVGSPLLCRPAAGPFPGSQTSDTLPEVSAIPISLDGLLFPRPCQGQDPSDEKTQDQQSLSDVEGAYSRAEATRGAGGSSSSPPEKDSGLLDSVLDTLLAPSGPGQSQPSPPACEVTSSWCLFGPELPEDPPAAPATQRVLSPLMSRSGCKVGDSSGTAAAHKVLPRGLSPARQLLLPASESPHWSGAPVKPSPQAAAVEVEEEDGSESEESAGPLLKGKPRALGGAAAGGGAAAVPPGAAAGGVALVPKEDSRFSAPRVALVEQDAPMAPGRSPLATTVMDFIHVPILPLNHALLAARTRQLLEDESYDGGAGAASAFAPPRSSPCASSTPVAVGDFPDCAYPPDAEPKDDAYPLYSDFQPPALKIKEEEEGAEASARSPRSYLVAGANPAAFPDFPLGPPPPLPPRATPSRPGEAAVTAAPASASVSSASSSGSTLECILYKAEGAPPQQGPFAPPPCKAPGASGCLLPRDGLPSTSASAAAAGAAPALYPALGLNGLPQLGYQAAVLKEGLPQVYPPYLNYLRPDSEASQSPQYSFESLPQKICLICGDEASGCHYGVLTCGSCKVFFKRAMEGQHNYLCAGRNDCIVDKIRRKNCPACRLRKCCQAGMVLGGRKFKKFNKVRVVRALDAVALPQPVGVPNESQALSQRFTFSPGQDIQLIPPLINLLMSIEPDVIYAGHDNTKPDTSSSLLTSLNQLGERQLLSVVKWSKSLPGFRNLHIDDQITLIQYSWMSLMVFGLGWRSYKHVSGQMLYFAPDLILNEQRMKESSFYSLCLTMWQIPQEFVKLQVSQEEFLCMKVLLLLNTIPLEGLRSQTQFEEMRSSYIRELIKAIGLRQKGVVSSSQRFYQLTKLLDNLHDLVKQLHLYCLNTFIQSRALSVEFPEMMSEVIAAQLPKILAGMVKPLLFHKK
THRB (gene 7068), sequence (P10828 whole entry, looked up, the tested form may be a part): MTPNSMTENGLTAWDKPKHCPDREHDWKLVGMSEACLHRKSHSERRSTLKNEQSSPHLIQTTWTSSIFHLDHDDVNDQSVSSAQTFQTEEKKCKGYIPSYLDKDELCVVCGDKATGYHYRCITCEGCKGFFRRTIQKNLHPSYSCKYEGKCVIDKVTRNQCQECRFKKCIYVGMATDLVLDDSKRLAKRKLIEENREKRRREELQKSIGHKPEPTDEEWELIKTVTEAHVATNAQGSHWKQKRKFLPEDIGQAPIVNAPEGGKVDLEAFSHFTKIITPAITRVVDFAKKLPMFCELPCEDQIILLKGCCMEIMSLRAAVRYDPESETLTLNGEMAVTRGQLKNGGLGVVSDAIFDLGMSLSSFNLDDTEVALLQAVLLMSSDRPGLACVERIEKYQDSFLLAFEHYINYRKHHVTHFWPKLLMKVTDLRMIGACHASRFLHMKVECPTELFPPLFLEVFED

On to `C#C[C@]1(O)CC[C@H]2[C@@H]3CCc4cc(OC5CCCC5)ccc4[C@H]3CC[C@@]21C`, for which the result in test [1], in test [2], in test [3], in test [4], in [5] and in test [6] was inactive. Moreover, the result in [8], in test [10], in test [11] and in test [13] was inactive. For the same compound, the AC50 was 37.8 µM (active) in [7], 13.6 µM (active) with PGR (gene 5241) [9] and 16.2 µM (active) in the test with PGR (gene 5241) [12].

`C1CCCC1.C1CCCC1.[Cl][V][Cl]`: the result in test [1], in [2], in [3], in test [4], in [6] and in [7] was inactive. The outcome in test [8] was inactive. For the same compound, the AC50 in test [5] was 40.3 µM (active).

`CCC(=C(CC)c1ccc(O)cc1)c1ccc(O)cc1`: the AC50 is 38.3 µM (active) in test [1]; 7.14 µM (active) in test [2]; 7.64 µM (active) in [4]; 17.7 µM (active) in test [6]; 7.47 µM (active) in test [8]; 23.7 µM (active) in the test with PGR (gene 5241) [9]. Moreover, the call in test [3], in test [5], in [7], in test [10], in test [11] and in [13] was inactive.

On to `O=C(Nc1ccc(Cl)c(Cl)c1)C1CC1`, for which the outcome in [1], in test [2], in test [3], in test [4], in [5] and in test [6] was inactive. The compound was classed as inactive (in test [7]; in [8]; with PGR (gene 5241) [9]; in test [10]; in [11]; in the test with PGR (gene 5241) [12]). Moreover, the compound was classed as inactive in test [13].

As for `O=C1C(=O)c2ncccc2-c2cccnc21`, the result (in [1]; in [3]; in test [7]; in test [14]; in the test with THRB (gene 7068) [15]; with THRB (gene 7068) [17]) was inactive. The result in test [18] was inactive. The AC50 in [2] is 1.01 µM (active); in test [4] it was 1.08 µM (active); in [5], 5.12 µM (active); in test [6], 0.599 µM (active); in test [8], 0.96 µM (active); in test [16], 5.41 µM (active).

For `C=CC(=O)Nc1cc2c(Nc3ccc(F)c(Cl)c3)ncnc2cc1OCCCN1CCOCC1`, the compound was classed as inactive in [1], in [2], in [5], in test [6] and in [7]. The AC50 in test [3] was 38.7 µM (active); in test [4], 25.4 µM (active); in test [8], 7.82 µM (active).

Turning to `CC(=O)Oc1ccc2c(c1)CC[C@@H]1[C@@H]2CC[C@]2(C)[C@@H](O)CC[C@@H]12`, the compound was classed as inactive in test [1], in [2], in test [3], in test [4], in test [5] and in test [6]. Moreover, the compound was called inactive in test [7], in [8], in [10] and in test [11]. The results for the AC50 with PGR (gene 5241) [9] and with PGR (gene 5241) [12] were 0.846 µM (active) and 0.449 µM (active), respectively.

As to `CN(C/C=C/c1ccccc1)Cc1cccc2ccccc12`, the result in [1], in test [2], in test [3], in test [4], in test [5] and in test [6] was inactive. In addition, the compound was called inactive in test [7] and in test [8].
